Only a selection was taken, and the strongest signals are over-represented in it overall.
What was measured:
Test in all cases: glycan array binding signal (z-score within array); higher = stronger binding
Settings in all cases: glycan notation: IUPAC condensed, linker removed
[1] = target: GlcNAc(b1-3)Gal(b1-4)GlcNAc(b1-2)Man(a1-3)[GlcNAc(b1-3)Gal(b1-4)GlcNAc(b1-2)Man(a1-6)]Man(b1-4)GlcNAc(b1-4)GlcNAc
Method in brief: (§1)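 Glycan array binding is given as a within-array Z-score, which can be read as non-binding when negative. The arrays, 3228 of them, came from the Consortium for Functional Glycomics database and were retained only where the protein sequence was available. Z-scores were averaged across arrays of the same protein sequence at different concentrations or buffers and across linkers.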

[2] = target: GlcNAc(b1-3)Gal(b1-4)GlcNAc(b1-3)Gal(b1-4)GlcNAc(b1-3)Gal(b1-4)GlcNAc(b1-2)[GlcNAc(b1-3)Gal(b1-4)GlcNAc(b1-3)Gal(b1-4)GlcNAc(b1-3)Gal(b1-4)GlcNAc(b1-6)]Man(a1-6)[GlcNAc(b1-3)Gal(b1-4)GlcNAc(b1-3)Gal(b1-4)GlcNAc(b1-3)Gal(b1-4)GlcNAc(b1-2)Man(a1-3)]Man(b1-4)GlcNAc(b1-4)[Fuc(a1-6)]GlcNAc
Method in brief: as §1

[3] = target: GlcNAc(b1-4)Gal(b1-4)GlcNAc
Method in brief: as §1

[4] = target: Man(a1-2)Man(a1-6)[Man(a1-3)]Man(a1-6)[Man(a1-2)Man(a1-2)Man(a1-3)]Man
Method in brief: as §1

[5] = target: Man(a1-3)[Man(a1-6)]Man(a1-6)[Man(a1-2)Man(a1-3)]Man(b1-4)GlcNAc(b1-4)GlcNAc
Method in brief: as §1

[6] = target: Neu5Ac(a2-3)Gal(b1-3)GlcNAc(b1-3)Gal(b1-3)GlcNAc
Method in brief: as §1

[7] = target: Neu5Ac(a2-3)Gal(b1-3)GlcNAc(b1-3)GalNAc
Method in brief: as §1

[8] = target: Neu5Ac(a2-3)Gal(b1-4)GlcNAc(b1-2)Man(a1-3)[Neu5Ac(a2-3)Gal(b1-4)GlcNAc(b1-2)Man(a1-6)]Man(b1-4)GlcNAc(b1-4)GlcNAc
Method in brief: as §1

[9] = target: Neu5Ac(a2-3)Gal6S(b1-4)GlcNAc
Method in brief: as §1

[10] = target: Neu5Ac(a2-6)Gal(b1-4)GlcNAc(b1-2)Man(a1-3)[Neu5Ac(a2-6)Gal(b1-4)GlcNAc(b1-2)Man(a1-6)]Man(b1-4)GlcNAc(b1-4)GlcNAc
Method in brief: as §1

[11] = target: Neu5Ac(a2-6)Gal(b1-4)GlcNAc(b1-2)Man(a1-6)[Gal(b1-4)GlcNAc(b1-2)Man(a1-3)]Man(b1-4)GlcNAc(b1-4)GlcNAc
Method in brief: as §1

[12] = target: Neu5Ac(a2-6)Gal(b1-4)GlcNAc(b1-2)[Neu5Ac(a2-6)Gal(b1-4)GlcNAc(b1-4)]Man(a1-3)[GlcNAc(b1-4)][Neu5Ac(a2-6)Gal(b1-4)GlcNAc(b1-2)[Neu5Ac(a2-6)Gal(b1-4)GlcNAc(b1-6)]Man(a1-6)]Man(b1-4)GlcNAc(b1-4)GlcNAc
Method in brief: as §1

[13] = target: Neu5Ac(a2-6)Gal(b1-4)GlcNAc(b1-3)GalNAc
Method in brief: as §1

Neu5Ac(a2-8)Neu5Ac = target: Neu5Ac(a2-8)Neu5Ac
Method in brief: as §1

[14] = target: Neu5Ac(a2-8)Neu5Ac(a2-3)[GalNAc(b1-4)]Gal(b1-4)Glc
Method in brief: as §1

Neu5Gc(a2-6)GalNAc = target: Neu5Gc(a2-6)GalNAc
Method in brief: as §1

[15] = target: Fuc(a1-2)[Gal(a1-3)]Gal(b1-4)Glc
Method in brief: as §1

[16] = target: Fuc(a1-2)[GalNAc(a1-3)]Gal(b1-4)[Fuc(a1-3)]GlcNAc
Method in brief: as §1

Fuc(a1-3)GlcNAc = target: Fuc(a1-3)GlcNAc
Method in brief: as §1

[17] = target: Gal(b1-3)GalNAc(b1-3)Gal(a1-4)Gal(b1-4)Glc
Method in brief: as §1

[18] = target: Gal(b1-3)[GlcNAc(b1-6)]GalNAc
Method in brief: as §1

[19] = target: Gal(b1-3)[Neu5Ac(a2-6)]GalNAc
Method in brief: as §1

[20] = target: Gal(b1-4)GalNAc(b1-3)[Fuc(a1-2)]Gal(b1-4)GlcNAc
Method in brief: as §1

[21] = target: GalNAc(b1-3)Gal(a1-4)Gal(b1-4)GlcNAc
Method in brief: as §1

[22] = target: GlcNAc(b1-6)Gal(b1-4)GlcNAc
Method in brief: as §1

[23] = target: Man(a1-2)Man(a1-2)Man(a1-3)Man
Method in brief: as §1

[24] = target: Neu5Ac(a2-3)Gal(b1-3)GalNAc(b1-3)Gal(a1-4)Gal(b1-4)Glc
Method in brief: as §1

[25] = target: Neu5Ac(a2-3)Gal(b1-3)[Fuc(a1-4)]GlcNAc
Method in brief: as §1

[26] = target: Neu5Ac(a2-3)Gal(b1-4)GlcNAc(b1-3)Gal(b1-4)GlcNAc(b1-3)Gal(b1-4)GlcNAc
Method in brief: as §1

[27] = target: Neu5Ac(a2-3)Gal(b1-4)GlcNAc(b1-3)Gal(b1-4)[Fuc(a1-3)]GlcNAc
Method in brief: as §1

[28] = target: Neu5Ac(a2-3)[Neu5Ac(a2-6)]GalNAc
Method in brief: as §1

[29] = target: Neu5Ac(a2-6)GalNAc(b1-4)GlcNAc
Method in brief: as §1

[30] = target: Neu5Gc(a2-3)Gal(b1-3)[Fuc(a1-4)]GlcNAc
Method in brief: as §1

[31] = target: Neu5Gc(a2-3)Gal(b1-4)GlcNAc
Method in brief: as §1

Binder	glycan array binding signal (z-score) [1]	glycan array binding signal (z-score) [2]	glycan array binding signal (z-score) [3]	glycan array binding signal (z-score) [4]	glycan array binding signal (z-score) [5]	glycan array binding signal (z-score) [6]	glycan array binding signal (z-score) [7]	glycan array binding signal (z-score) [8]	glycan array binding signal (z-score) [9]	glycan array binding signal (z-score) [10]	glycan array binding signal (z-score) [11]	glycan array binding signal (z-score) [12]	glycan array binding signal (z-score) [13]	glycan array binding signal (z-score) (Neu5Ac(a2-8)Neu5Ac)	glycan array binding signal (z-score) [14]	glycan array binding signal (z-score) (Neu5Gc(a2-6)GalNAc)	glycan array binding signal (z-score) [15]	glycan array binding signal (z-score) [16]	glycan array binding signal (z-score) (Fuc(a1-3)GlcNAc)	glycan array binding signal (z-score) [17]	glycan array binding signal (z-score) [18]	glycan array binding signal (z-score) [19]	glycan array binding signal (z-score) [20]	glycan array binding signal (z-score) [21]	glycan array binding signal (z-score) [22]	glycan array binding signal (z-score) [23]	glycan array binding signal (z-score) [24]	glycan array binding signal (z-score) [25]	glycan array binding signal (z-score) [26]	glycan array binding signal (z-score) [27]	glycan array binding signal (z-score) [28]	glycan array binding signal (z-score) [29]	glycan array binding signal (z-score) [30]	glycan array binding signal (z-score) [31]
DrGRIFIN (Danio rerio), Q6DGJ1 (protein) MTLRFEASCPDGLCPGWSVILKGETPPEASKFEINFLCDRDDRVAFHFNPRFTESDIICNSYMANRWGQEERCNHFPLGVEEPFQIEIYSDNDHFHVYIDKAKVMQYKHRVEDLKTITKLQVVNDVKISSLEITKKLFY	-0.132	-0.163	-0.166	-0.123	-0.189	-0.131	-0.117	-0.141	-0.179	-0.171	-0.195	-0.026	-0.217	-0.131	-0.146	-0.148																		
HMGB1 (Rattus norvegicus), P63159 (protein) MGKGDPKKPRGKMSSYAFFVQTCREEHKKKHPDASVNFSEFSKKCSERWKTMSAKEKGKFEDMAKADKARYEREMKTYIPPKGETKKKFKDPNAPKRPPSAFFLFCSEYRPKIKGEHPGLSIGDVAKKLGEMWNNTAADDKQPYEKKAAKLKEKYEKDIAAYRAKGKPDAAKKGVVKAEKSKKKKEEEDDEEDEEDEEEEEEEEDEDEEEDDDDE																	0.151	-0.019	9.99	-0.447	-0.335	-0.379	-0.322	2.44	2.57	-0.58	-0.21	-0.164	-0.169	2.06	-0.263	2.1	2.69	0.031
